Targets with a hit are over-represented here; the source holds about 7,900 in all. About 0.6% of all pairs of compound and target were hits. Unmarked numbers belong to inactive results.
Experiments:
Assay in all cases: log2 fold change, soluble protein after heating vs DMSO (PISA); higher = thermal stabilisation; K562 cells, 10 uM, 30 min; active = over 0.2 and 3.5 SD of the protein, either way, in both replicates (recomputed)
bafetinib = compound: Cc1ccc(NC(=O)c2ccc(CN3CC[C@H](N(C)C)C3)c(C(F)(F)F)c2)cc1Nc1nccc(-c2cncnc2)n1 [bafetinib]
Summary of the method: (§1)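 Quantification of soluble protein used TMTpro 16plex LC-MS/MS, with channel sums equalised. Samples were the supernatant after 21,000xg for 90 min of pooled aliquots from K562 cells (2×10^6 cells/mL) treated with 10 μM compound for 30 min, heated for 3 min over 48°C-58°C, and extracted in PBS with 0.5% NP-40 at 4°C. Values, from duplicates, describe thermal stability against control samples on a log2 fold-change scale.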

[1] = compound: Cc1cccc(CC(=O)N2CCc3c2ccc(-c2cn(C)c4ncnc(N)c24)c3F)n1
Summary of the method: as §1

nilotinib = compound: Cc1cn(-c2cc(NC(=O)c3ccc(C)c(Nc4nccc(-c5cccnc5)n4)c3)cc(C(F)(F)F)c2)cn1 [nilotinib]
Summary of the method: as §1

[2] = compound: Cc1nc(Nc2n[nH]c3c2CN(C(=O)N[C@H](CN(C)C)c2ccccc2)C3(C)C)c2sccc2n1
Summary of the method: as §1

dasatinib = compound: Cc1nc(Nc2ncc(C(=O)Nc3c(C)cccc3Cl)s2)cc(N2CCN(CCO)CC2)n1 [dasatinib]
Summary of the method: as §1

[3] = compound: Cc1ncc(-c2ccnc(Nc3ccc(S(C)(=O)=O)cc3)n2)n1C(C)C
Summary of the method: as §1

[4] = compound: Cn1cc(-c2ccc3c(c2)CCN3C(=O)Cc2cccc(C(F)(F)F)c2)c2c(N)ncnc21
Summary of the method: as §1

[5] = compound: Cn1cc(-c2ccc3nnc(C(F)(F)c4ccc5ncccc5c4)n3n2)cn1
Summary of the method: as §1

tipifarnib = compound: Cn1cncc1[C@@](N)(c1ccc(Cl)cc1)c1ccc2c(c1)c(-c1cccc(Cl)c1)cc(=O)n2C [tipifarnib]
Summary of the method: as §1

mubritinib = compound: FC(F)(F)c1ccc(/C=C/c2nc(COc3ccc(CCCCn4ccnn4)cc3)co2)cc1 [mubritinib]
Summary of the method: as §1

[6] = compound: NC(=O)Nc1cc(-c2cccc(F)c2)sc1C(=O)N[C@H]1CCCNC1
Summary of the method: as §1

[7] = compound: NC(=O)c1cnc(N[C@@H]2CCCC[C@@H]2N)nc1Nc1cccc(-n2nccn2)c1
Summary of the method: as §1

[8] = compound: NC1(c2ccc(-c3nc4ccn5c(=O)[nH]nc5c4cc3-c3ccccc3)cc2)CCC1
Summary of the method: as §1

[9] = compound: NCC(=O)Nc1ccc(-n2nc(C(F)(F)F)cc2-c2ccc3c(ccc4ccccc43)c2)cc1
Summary of the method: as §1

entinostat = compound: Nc1ccccc1NC(=O)c1ccc(CNC(=O)OCc2cccnc2)cc1 [entinostat]
Summary of the method: as §1

vorinostat = compound: O=C(CCCCCCC(=O)Nc1ccccc1)NO [vorinostat]
Summary of the method: as §1

citarinostat = compound: O=C(CCCCCCNC(=O)c1cnc(N(c2ccccc2)c2ccccc2Cl)nc1)NO [citarinostat]
Summary of the method: as §1

silmitasertib = compound: O=C(O)c1ccc2c(c1)nc(Nc1cccc(Cl)c1)c1ccncc12 [silmitasertib]
Summary of the method: as §1

[10] = compound: O=C1NC(=O)C(c2cnc3ccccn23)=C1c1cn2c3c(cc(F)cc13)CN(C(=O)N1CCCCC1)CC2
Summary of the method: as §1

[11] = compound: c1cc(OCCN2CCCCC2)cc(-c2n[nH]c3ccc(-c4nnc[nH]4)cc23)c1
Summary of the method: as §1

Chain of UniProt Q9UHP3 (Q9UHP3 whole entry, looked up): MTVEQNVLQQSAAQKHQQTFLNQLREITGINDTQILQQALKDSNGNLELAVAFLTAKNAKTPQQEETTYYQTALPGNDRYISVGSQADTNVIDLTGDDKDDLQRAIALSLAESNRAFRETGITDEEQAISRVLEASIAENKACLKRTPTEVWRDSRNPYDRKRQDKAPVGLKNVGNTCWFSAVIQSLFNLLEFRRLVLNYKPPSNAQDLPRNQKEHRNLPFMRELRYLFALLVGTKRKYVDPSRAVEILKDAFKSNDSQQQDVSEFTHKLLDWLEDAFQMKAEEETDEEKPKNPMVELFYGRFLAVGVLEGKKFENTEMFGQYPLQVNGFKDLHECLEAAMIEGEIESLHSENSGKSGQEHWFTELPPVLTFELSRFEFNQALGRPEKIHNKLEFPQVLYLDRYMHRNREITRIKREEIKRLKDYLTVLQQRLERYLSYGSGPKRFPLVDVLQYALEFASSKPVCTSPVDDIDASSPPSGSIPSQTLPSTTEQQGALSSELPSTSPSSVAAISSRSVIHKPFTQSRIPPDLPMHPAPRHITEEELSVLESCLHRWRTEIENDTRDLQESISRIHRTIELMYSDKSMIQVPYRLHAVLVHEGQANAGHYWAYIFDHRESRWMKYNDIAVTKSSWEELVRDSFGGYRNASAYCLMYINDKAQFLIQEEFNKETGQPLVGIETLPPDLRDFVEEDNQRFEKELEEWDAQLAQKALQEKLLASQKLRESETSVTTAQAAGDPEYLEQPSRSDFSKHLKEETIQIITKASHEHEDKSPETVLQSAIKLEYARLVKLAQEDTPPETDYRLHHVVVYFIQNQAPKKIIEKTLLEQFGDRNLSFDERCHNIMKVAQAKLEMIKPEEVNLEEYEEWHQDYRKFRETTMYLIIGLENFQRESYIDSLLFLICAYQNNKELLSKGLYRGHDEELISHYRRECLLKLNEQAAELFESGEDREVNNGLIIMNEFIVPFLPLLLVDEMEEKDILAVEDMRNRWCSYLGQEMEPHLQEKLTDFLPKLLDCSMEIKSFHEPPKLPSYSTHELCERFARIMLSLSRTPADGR
Chain of UniProt Q13263 (Q13263 whole entry, looked up): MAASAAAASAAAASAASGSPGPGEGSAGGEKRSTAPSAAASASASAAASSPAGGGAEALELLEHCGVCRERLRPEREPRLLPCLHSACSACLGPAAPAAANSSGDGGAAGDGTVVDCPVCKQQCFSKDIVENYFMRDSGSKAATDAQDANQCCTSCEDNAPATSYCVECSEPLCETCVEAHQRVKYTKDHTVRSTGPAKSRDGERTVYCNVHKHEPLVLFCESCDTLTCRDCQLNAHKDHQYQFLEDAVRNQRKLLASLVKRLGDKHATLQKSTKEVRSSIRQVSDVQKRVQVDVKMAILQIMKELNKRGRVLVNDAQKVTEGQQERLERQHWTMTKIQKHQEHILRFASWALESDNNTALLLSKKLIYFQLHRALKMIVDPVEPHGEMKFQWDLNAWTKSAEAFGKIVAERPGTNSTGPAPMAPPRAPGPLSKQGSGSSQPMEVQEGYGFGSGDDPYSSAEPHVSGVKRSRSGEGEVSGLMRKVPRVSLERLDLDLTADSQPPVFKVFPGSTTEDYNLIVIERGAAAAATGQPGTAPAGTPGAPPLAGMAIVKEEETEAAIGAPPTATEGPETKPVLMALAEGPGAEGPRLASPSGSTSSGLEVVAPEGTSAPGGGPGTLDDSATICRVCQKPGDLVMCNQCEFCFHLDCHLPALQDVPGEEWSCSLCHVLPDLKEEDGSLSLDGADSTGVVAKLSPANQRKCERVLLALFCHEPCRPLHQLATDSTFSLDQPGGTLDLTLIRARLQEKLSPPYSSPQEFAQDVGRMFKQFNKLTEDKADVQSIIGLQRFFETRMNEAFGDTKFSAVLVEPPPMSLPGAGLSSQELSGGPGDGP
Chain of UniProt Q99757 (Q99757 whole entry, looked up): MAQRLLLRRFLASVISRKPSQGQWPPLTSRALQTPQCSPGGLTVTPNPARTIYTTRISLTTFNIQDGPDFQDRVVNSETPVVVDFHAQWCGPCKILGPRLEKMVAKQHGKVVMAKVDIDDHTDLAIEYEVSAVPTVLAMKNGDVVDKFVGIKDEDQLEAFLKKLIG
Chain of UniProt A3KMH1 (A3KMH1 whole entry, looked up): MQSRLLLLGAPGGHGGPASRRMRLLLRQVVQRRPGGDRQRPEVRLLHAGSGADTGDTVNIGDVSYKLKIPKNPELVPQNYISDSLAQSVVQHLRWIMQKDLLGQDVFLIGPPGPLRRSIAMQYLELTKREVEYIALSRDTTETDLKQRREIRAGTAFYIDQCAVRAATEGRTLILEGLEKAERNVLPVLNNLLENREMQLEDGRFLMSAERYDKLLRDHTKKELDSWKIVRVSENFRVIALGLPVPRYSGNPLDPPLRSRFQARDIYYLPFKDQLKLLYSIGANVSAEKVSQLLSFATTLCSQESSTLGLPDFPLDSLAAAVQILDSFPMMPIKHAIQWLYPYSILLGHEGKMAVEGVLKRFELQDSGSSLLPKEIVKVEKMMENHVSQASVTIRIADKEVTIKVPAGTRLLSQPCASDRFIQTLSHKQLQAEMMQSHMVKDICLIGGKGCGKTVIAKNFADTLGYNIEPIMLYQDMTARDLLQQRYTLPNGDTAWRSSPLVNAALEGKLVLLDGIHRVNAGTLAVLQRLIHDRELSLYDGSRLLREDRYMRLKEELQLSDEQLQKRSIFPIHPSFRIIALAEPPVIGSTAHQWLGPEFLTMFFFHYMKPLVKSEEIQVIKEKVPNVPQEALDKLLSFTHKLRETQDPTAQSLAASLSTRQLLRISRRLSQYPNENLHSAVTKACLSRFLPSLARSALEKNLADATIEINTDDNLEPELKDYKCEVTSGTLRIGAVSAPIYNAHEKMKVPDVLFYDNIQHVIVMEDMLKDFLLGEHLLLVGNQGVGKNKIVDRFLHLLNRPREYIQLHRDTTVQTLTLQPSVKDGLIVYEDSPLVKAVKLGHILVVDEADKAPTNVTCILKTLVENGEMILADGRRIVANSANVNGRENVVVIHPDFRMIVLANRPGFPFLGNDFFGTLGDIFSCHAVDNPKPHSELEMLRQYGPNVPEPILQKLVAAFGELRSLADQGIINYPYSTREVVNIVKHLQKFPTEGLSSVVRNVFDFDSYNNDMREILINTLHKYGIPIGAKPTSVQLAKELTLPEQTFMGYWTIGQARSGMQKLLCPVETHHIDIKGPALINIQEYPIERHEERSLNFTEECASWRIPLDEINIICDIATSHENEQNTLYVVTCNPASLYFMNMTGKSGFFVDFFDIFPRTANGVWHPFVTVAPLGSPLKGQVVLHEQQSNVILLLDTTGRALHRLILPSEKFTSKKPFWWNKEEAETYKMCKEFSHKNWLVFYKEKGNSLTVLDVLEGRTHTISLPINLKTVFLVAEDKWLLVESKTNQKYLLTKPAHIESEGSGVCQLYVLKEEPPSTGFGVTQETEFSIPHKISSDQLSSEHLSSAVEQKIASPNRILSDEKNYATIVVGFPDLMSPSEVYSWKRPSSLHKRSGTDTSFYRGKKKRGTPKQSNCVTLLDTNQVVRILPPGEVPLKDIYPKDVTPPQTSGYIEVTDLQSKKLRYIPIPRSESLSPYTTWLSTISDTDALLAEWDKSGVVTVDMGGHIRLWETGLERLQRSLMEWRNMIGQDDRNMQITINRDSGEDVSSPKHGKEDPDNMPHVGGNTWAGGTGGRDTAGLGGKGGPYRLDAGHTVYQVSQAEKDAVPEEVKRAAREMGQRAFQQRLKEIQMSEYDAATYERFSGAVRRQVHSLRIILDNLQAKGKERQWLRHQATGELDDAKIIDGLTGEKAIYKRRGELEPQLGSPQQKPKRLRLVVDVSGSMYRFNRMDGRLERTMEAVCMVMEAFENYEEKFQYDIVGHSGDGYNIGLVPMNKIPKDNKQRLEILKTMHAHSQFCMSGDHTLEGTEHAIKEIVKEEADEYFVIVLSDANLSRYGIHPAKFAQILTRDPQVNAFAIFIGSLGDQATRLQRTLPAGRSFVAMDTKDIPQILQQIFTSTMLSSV
Chain of UniProt O14980 (O14980 whole entry, looked up): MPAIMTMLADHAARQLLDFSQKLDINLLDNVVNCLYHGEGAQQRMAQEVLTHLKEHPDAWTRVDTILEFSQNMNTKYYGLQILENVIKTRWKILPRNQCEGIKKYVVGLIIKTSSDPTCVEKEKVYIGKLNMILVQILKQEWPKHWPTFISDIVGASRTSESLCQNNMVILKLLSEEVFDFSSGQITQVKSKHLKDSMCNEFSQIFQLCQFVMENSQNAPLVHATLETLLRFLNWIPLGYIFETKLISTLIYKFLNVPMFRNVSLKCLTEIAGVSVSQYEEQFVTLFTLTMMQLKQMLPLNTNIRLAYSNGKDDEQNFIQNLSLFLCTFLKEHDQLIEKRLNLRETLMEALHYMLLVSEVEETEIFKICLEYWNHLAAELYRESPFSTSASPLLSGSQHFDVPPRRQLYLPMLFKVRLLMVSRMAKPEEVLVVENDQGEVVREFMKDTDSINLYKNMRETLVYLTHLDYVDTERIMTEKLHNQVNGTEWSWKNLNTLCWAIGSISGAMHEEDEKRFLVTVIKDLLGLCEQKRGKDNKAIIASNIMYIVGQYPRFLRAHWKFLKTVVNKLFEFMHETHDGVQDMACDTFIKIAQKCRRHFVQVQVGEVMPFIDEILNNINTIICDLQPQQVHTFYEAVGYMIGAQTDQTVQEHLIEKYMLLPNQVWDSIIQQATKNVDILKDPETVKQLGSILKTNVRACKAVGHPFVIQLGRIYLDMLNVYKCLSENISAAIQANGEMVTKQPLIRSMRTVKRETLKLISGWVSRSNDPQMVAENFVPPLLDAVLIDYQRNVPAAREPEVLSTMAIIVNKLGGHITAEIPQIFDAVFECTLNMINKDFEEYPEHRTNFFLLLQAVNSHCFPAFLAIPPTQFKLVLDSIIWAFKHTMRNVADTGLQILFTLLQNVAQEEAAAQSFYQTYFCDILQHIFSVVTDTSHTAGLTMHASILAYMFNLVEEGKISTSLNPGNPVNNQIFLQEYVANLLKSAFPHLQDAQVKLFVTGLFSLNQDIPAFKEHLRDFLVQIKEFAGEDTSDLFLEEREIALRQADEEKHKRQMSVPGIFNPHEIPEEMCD
Chain of UniProt Q9UDW1 (Q9UDW1 whole entry, looked up): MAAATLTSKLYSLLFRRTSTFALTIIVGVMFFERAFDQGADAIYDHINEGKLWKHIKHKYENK

Row | Target | log2 fold change (bafetinib) | log2 fold change [1] | log2 fold change (nilotinib) | log2 fold change [2] | log2 fold change (dasatinib) | log2 fold change [3] | log2 fold change [4] | log2 fold change [5] | log2 fold change (tipifarnib) | log2 fold change (mubritinib) | log2 fold change [6] | log2 fold change [7] | log2 fold change [8] | log2 fold change [9] | log2 fold change (entinostat) | log2 fold change (vorinostat) | log2 fold change (citarinostat) | log2 fold change (silmitasertib) | log2 fold change [10] | log2 fold change [11]
1 | XPO1 (UniProt O14980) | -0.003 | 0.042 | -0.114 | -0.037 | -0.154 | 0.001 | 0.005 | -0.008 | -0.159 | 0.042 | 0.034 | -0.056 | -0.249 (active) | -0.026 | 0.082 | 0.052 | 0.092 | 0.025 | 0.009 | -0.054
2 | USP25 isoform 3 (UniProt Q9UHP3) | -0.043 | 0.029 | -0.021 | -0.017 | -0.048 | 0.018 | -0.038 | 0.009 | -0.024 | 0.023 | -0.038 | -0.027 | -0.071 | -0.067 | 0.001 | -0.019 | -0.021 | 0.051 | -0.03 | 0.011
3 | TMEM87B (UniProt Q96K49) | -0.138 | 0.015 | 0.037 | -0.072 | 0.002 | 0.05 | -0.077 | -0.08 | 0.069 | 0.006 | -0.098 | -0.062 | -0.266 | -0.1 | 0.135 | 0.057 | 0.021 | 0.096 | -0.032 | -0.117
4 | TMEM63B (UniProt Q5T3F8) | 0.013 | 0.002 | -0.008 | -0.021 | 0.026 | -0.061 | 0.006 | 0.004 | 0.008 | 0.047 | 0.069 | 0.059 | -0.153 | 0.052 | 0.07 | -0.008 | -0.024 | 0.001 | -0.037 | -0.021
5 | WNK1 isoform 7 (UniProt Q9H4A3) | -0.038 | 0.046 | -0.029 | -0.071 | 0.102 | 0.022 | 0.178 | -0.022 | -0.022 | 0.036 | 0.002 | 0.001 | -0.037 | -0.042 | 0.008 | -0.05 | 0.009 | -0.062 | -0.01 | -0.063
6 | TMEM192 (UniProt Q8IY95) | -0.148 | -0.083 | 0.019 | -0.002 | 0.109 | -0.042 | -0.034 | -0.051 | 0.051 | -0.032 | 0 | -0.01 | -0.374 (active) | 0.01 | -0.017 | -0.061 | -0.02 | 0.037 | 0.03 | -0.005
7 | TXN2 (UniProt Q99757) | -0.105 | -0.104 | 0.034 | -0.005 | 0.083 | -0.048 | 0.227 | 0.013 | 0.059 | 0.009 | -0.039 | -0.009 | 0.088 | 0.049 | 0.023 | -0.072 | 0.054 | -0.072 | -0.09 | -0.036
8 | XPO6 (UniProt Q96QU8) | 0.057 | -0.05 | -0.143 | -0.148 | -0.109 | 0.027 | -0.001 | -0.117 | -0.111 | 0.092 | 0.068 | -0.103 | -0.154 | -0.118 | 0.025 | 0.048 | 0.085 | 0.01 | 0.099 | -0.038
9 | UBE2S (UniProt Q16763) | -0.025 | -0.08 | -0.008 | -0.017 | 0.001 | 0.04 | -0.002 | -0.037 | -0.072 | 0.002 | -0.04 | -0.043 | -0.033 | -0.086 | -0.026 | 0.002 | 0.072 | 0.069 | -0.106 | -0.032
10 | UTP14A (UniProt Q9BVJ6) | 0.157 | 0 | 0.011 | -0.009 | 0.07 | -0.118 | -0.285 | -0.09 | 0.089 | -0.086 | 0.079 | 0.048 | 0.083 | 0.076 | 0.012 | 0 | -0.04 | 0.128 | 0.082 | -0.092
11 | VRK2 (UniProt Q86Y07) | 0.033 | 0.081 | -0.062 | 0.414 (active) | 0.011 | 0.033 | 0.129 | -0.066 | -0.057 | 0.006 | 0.023 | 0.04 | -0.111 | -0.025 | 0.032 | 0.02 | 0.008 | 0 | 0.06 | 0.001
12 | UBE2Q1 (UniProt Q7Z7E8) | -0.029 | 0.015 | -0.134 | -0.103 | -0.101 | -0.046 | -0.012 | 0.027 | -0.103 | 0.006 | -0.01 | -0.059 | -0.084 | -0.012 | 0.03 | 0.084 | 0.029 | 0.074 | -0.035 | -0.035
13 | TPR (UniProt P12270) | -0.011 | -0.004 | 0.056 | 0.04 | 0.158 | 0.047 | -0.184 | -0.017 | 0.002 | 0.089 | 0.09 | -0.039 | 0.06 | -0.032 | -0.019 | -0.084 | 0.008 | 0.3 (active) | 0.085 | 0.005
14 | UQCR10 (UniProt Q9UDW1) | -0.047 | -0.011 | -0.003 | 0.02 | -0.009 | -0.059 | 0.072 | 0.084 | 0.007 | -0.024 | -0.053 | -0.043 | 0.076 | 0.02 | -0.003 | 0.187 | 0.045 | -0.003 | -0.067 | -0.026
15 | TRIM28 (UniProt Q13263) | 0.005 | 0.011 | -0.013 | -0.035 | -0.014 | 0.013 | -0.02 | 0.004 | -0.035 | 0.009 | -0.006 | -0.008 | -0.038 | -0.007 | 0.038 | 0.032 | 0.036 | 0.036 | -0.048 | -0.009
16 | VWA8 (UniProt A3KMH1) | -0.113 | -0.001 | -0.099 | -0.018 | -0.158 | -0.016 | -0.057 | 0.067 | 0.036 | -0.255 (active) | -0.017 | -0.024 | -0.135 | -0.016 | 0.008 | 0.096 | 0.048 | -0.046 | -0.071 | -0.039
